# Only some compounds are listed: those with a hit (about 3.3% of all), similar ones and a draw of the others.
# USP28 block – human USP28 deubiquitinase inhibition; purified USP28, Ub-rhodamine cleavage fluorescence, 30 min; actives 3% (n = 47,000); Q96RU2; inhibition, % at 25 µM; AID 1645857
# Target sequence (Q96RU2 whole entry, looked up): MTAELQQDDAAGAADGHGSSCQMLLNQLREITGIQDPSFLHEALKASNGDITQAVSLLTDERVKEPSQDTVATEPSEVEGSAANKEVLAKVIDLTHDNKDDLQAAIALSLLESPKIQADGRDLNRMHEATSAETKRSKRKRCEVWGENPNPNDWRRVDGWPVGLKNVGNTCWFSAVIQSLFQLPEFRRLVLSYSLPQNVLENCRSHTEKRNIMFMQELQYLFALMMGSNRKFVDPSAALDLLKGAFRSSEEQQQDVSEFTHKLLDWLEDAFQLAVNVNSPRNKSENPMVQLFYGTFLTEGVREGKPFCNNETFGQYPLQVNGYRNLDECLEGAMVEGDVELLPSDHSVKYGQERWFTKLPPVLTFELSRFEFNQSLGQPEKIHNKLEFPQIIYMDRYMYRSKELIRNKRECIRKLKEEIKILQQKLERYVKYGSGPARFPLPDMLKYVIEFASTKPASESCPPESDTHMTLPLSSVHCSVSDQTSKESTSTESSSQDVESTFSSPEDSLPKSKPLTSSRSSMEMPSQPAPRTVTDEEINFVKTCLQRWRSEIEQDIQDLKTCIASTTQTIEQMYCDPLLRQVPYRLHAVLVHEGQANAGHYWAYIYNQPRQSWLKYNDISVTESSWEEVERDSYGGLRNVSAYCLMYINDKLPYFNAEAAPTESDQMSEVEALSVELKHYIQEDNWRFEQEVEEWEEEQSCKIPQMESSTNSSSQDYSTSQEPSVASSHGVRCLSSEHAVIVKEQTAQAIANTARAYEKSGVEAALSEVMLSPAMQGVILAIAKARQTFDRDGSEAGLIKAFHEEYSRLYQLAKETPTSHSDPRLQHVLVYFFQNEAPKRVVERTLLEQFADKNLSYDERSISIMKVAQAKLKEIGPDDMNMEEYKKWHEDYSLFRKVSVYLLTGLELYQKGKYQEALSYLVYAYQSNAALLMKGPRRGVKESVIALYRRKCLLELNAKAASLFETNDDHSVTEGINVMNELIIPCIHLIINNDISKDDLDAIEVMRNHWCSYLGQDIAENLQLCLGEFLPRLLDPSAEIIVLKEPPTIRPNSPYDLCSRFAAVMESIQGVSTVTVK
# OTUD3 inh – human OTUD3 deubiquitinase inhibition | inhibition, % at 25 µM | actives 0.7% (n = 47,000) | Q5T2D3 | purified OTUD3, Ub-rhodamine fluorescence, 2 h
# Numbers without * were called inactive; / = not tested or not shown. Rule as the data show it: active = inhibition above about 30%; inactive = the rest.
SMILES,USP28 block,OTUD3 inh
c1nc(NCCN2CCOCC2)c2sc3nc(N4CCOCC4)c4c(c3c2n1)CCC4,1,3
COc1ccc(CCC(=O)Nc2ccc3c(c2)Sc2ccccc2C(=O)N3C)cc1,32*,16
COc1ccc(CNC(=O)C2CCN(S(C)(=O)=O)c3ccccc3O2)cc1 (configuration not stated),4,2
O=c1cc(-c2ccncc2)o[nH]1,-9,9
CCCC(=O)c1c[nH]c(C(=O)NCc2ccc(F)cc2)c1,35*,-7
Cc1ccc(C(C)C)cc1OCCOCCN1CCNCC1,60*,10
C[C@]12C(=O)N(Cc3ccco3)CC(=O)N1CC(c1ccc(Cl)cc1)c1c2[nH]c2ccccc12 (some centres not stated),3,-2
c1ccc(CCN2CCn3c(nc4ccccc43)C2)cc1,-226,-178
Cn1ccc(-c2nc3ccccc3[nH]2)n1,-4,-2
CC1CCCCN1S(=O)(=O)c1ccc(C(=O)Nc2ccc(S(N)(=O)=O)cc2)cc1 (configuration not stated),35*,18
CCCc1cc(-c2cc(=O)n3[nH]c(C)c(CC)c3n2)no1,6,10
COc1cccc(NC(=O)Nc2ccc(NC(C)=O)cc2)c1,51*,-7
COc1cccc(C(=O)N2CC[C@H]3[C@H]2CCCCC(=O)N3Cc2ccccc2F)c1,12,8
CCOc1ccc(CCNC(=O)c2ccc3c(SCC(=O)O)c4c(nc3c2)CCC4)cc1OCC,42*,29
COc1cccc(CNCc2nc(NCc3cccc(OC)c3)c3c(C)c(C)sc3n2)c1,37*,15
CN(C)S(=O)(=O)c1cccc(NC(=O)c2cc(-c3cccs3)on2)c1,11,4
O=C(c1ccc(F)cc1)N1CCCC1c1ccnc(Nc2cnccn2)n1 (configuration not stated),1,-2
Cc1cnc(CN2CCCC(c3ccc4cn[nH]c4n3)C2)cn1 (configuration not stated),0,47*
COc1cc(NC(=O)Cn2c(=O)n(CC3CCC(C(=O)NC4CCCC4)CC3)c(=O)c3ccccc32)cc(OC)c1 (configuration not stated),28,43*
COc1ccc(CC(=O)NCc2nnc3c(C(F)(F)F)cc(Cl)cn23)c(OC)c1,-5,-5
COc1ccccc1OCC(=O)Nc1ccc2c(c1)CN(C(=O)c1ccco1)CC2,36*,10
O=C1CC(C(=O)Nc2cccc(F)c2)c2c(nc(N3CCCCC3)[nH]c2=O)N1 (configuration not stated),-36,-62
Cc1cc(C)c2c(-n3cccc3)c(C(=O)NCCc3ccc(S(N)(=O)=O)cc3)sc2n1,80*,-12
CCCC(=O)Nc1ccc(SCc2nnc(-c3ccccc3)o2)cc1,66*,-2
COc1ccc(-n2c(SCC(=O)c3c[nH]c4ccccc34)nnc2-c2ccccc2)cc1OC,-6,2
SMILES,USP28 block,OTUD3 inh
Cc1ccc(N2CCC(C)(C(=O)NCCc3ccccc3)CC2)nn1,-7,-6
O=C(Cc1cccs1)N1CCC(Nc2ncnc3c2CCC3)C1 (configuration not stated),-4,0
Cc1nc(NC2CCCCCC2)c2c(C)noc2n1,3,13
CN1C(=O)C(C)(C)c2cc(S(=O)(=O)N3CCCC3C(=O)NC3CCCC3)ccc21 (configuration not stated),10,14
COc1cc(OC)c(NC(=O)Cn2c(=O)n(Cc3ccccc3Cl)c(=O)c3cc(OC)c(OC)cc32)cc1Cl,36*,24
COc1ccc(CCNC(=O)CCCn2c(SCC(=O)NCc3ccco3)nc3ccccc3c2=O)cc1OC,0,37*
COc1cccc(-c2cc(C(=O)N3CCC4(CC3)OCCO4)[nH]n2)c1,1,5
Cc1cc(Oc2ccc(F)cc2F)nc2ccccc12,31*,5
COc1ccccc1NC(=O)c1oc2ccccc2c1NC(=O)c1ccccc1Cl,4,7
N#Cc1ccc(/C=C/c2nc3ccccc3n2Cc2ccccc2)cc1,-6,-25
COC[C@@H]1C[C@@]1(CN1CCN(C(=O)CCN)CC1)c1ccccc1,-14,-9
O=C(c1ccccc1)c1cccc2c1NCC2,43*,11
CCn1ccc2c(cc(C(=O)Nc3c(C)cccc3C)n2C)c1=O,-10,2
CC(C)CCn1c(=O)c2ccccc2n2c(CCC(=O)NC3CCCCCC3)nnc12,16,38*
COc1ccc(CCNC(=O)Nc2ccc3snnc3c2)c(OC)c1,7,-7
CCn1c(SCc2nc(-c3ccccc3)no2)nnc1-c1ccc2c(c1)OCCO2,8,8
COc1ccc(-n2cc(-c3ccccc3)c3c(NC4CC4)ncnc32)cc1,7,-1
O=C(Cn1c(=O)n(CC2CCC(C(=O)NCCc3ccccc3)CC2)c(=O)c2ccccc21)NCc1ccco1 (configuration not stated),-9,-1
COC(=O)C1CCN(C(=O)CC[C@H]2CNC(=O)[C@@H]3[C@@H](CCN3Cc3cccc(Cl)c3)N2C)CC1,-8,-3
Cc1ccc(Cl)cc1N1CCN(C(=O)CN2C(=O)CN(C)C(=O)c3ccccc32)CC1,-10,-13
COc1ccccc1CNC(=O)c1sc2nc(C)cc(C)c2c1-n1cccc1,15,19
Cc1cccc(C)c1NC(=O)c1nnn(-c2ccc(Cl)cc2)c1C,0,-2
O=C(NCCc1ccc(Cl)cc1)c1ccc(CNS(=O)(=O)c2ccccc2)cc1,60*,17
COc1cc(/C=C2\Oc3cc(OCC=C(C)C)ccc3C2=O)cc(OC)c1OC,-26,-31
COc1ccc(C)cc1NC(=O)c1ccc(-n2nc(C)cc2C)nn1,-2,0
SMILES,USP28 block,OTUD3 inh
COc1ccccc1C(=O)Nc1cc(-c2ccc(F)c(F)c2)no1,9,10
O=C(Nc1ccc(F)cc1)C1CCN(C(=O)c2cc(-c3cccnc3)n[nH]2)CC1,-14,-7
O=C(Nc1ccncc1)C1CCCN(S(=O)(=O)c2cccc3nsnc23)C1 (configuration not stated),-3,0
COCCCNC(=O)[C@H](Cc1ccccc1)NC(=O)[C@@H]1Cc2c([nH]c3ccccc23)C2c3ccccc3C(=O)N21 (some centres not stated),6,11
CC(C)(C)C(=O)[C@@H]1[C@@H](C(=O)c2ccc3c(c2)OCO3)[C@@]2(C(=O)Nc3ccccc32)[C@H]2c3ccccc3C=CN12,31*,1
COC(=O)c1cccc2nc3c(C(C)O)cccc3nc12 (configuration not stated),-41,-3
CCOc1ccccc1NC(=O)COc1cc(OC)ccc1C(=O)c1ccccc1,56*,20
c1ccc(-c2cc(CC3(NC4CCCCC4)COC3)no2)nc1,-17,-9
COc1ccc(Cn2nnc(C(=O)N3CCSCC3)c2-n2cccc2)cc1,20,4
CCCCCCCCCCCCCCCC(=O)NC(CCC(=O)O)C(=O)NC(CCCN)C(=O)NC1Cc2ccc(cc2)OC(=O)C(C(C)CC)NC(=O)C(Cc2ccc(O)cc2)NC(=O)C(CCC(N)=O)NC(=O)C2CCCN2C(=O)C(C(C)C)NC(=O)C(CCC(=O)O)NC(=O)C(C(C)O)NC1=O (configuration not stated),13,21
Cc1noc(C)c1CN1CCN(C(=O)c2ccc(OC(C)C)cc2)CC1,-4,-4
CCC(=O)Nc1nc2cc(NS(=O)(=O)c3ccc(C)cc3)ccc2s1,-5,-10
Cc1ccn2cc(-c3ccc(NC(=O)Cc4ccccc4)cc3)nc2n1,16,11

# Screening data from PubChem.
